Values joined by “and” are separate entries in the source; they are usually repeats but may differ in a detail not shown here. Equal values may be shown once. Inconclusive results are not listed. Active and inactive are the calls of the source. The call rests on the fitted dose curve; in most records, active means well fitted curve in the direction sought with a large enough effect; inconclusive means small, poorly fitted or top-dose-only effect, or another doubt; inactive means no such curve, though single readings can be large; an effect the other way counts as inactive or inconclusive.
Experiments:
[1] = molecular target: Cellular tumor antigen p53 (Homo sapiens) (UniProt P04637); test: Primary qHTS for small molecule compounds that upregulate eGFP-tagged delta133p53alpha (in N-terminal) cells. (AID 2060322); settings: NCI-H358 eGFP-delta133p53alpha fluorescence, 24 h; activation: hits give high values; further: nearly all actives have a fitted effect of over 75% in size; further: potency means the concentration at half of the fitted maximal effect;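 on activation: 0% = DMSO vehicle and 100% = reference activator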
Chain of Cellular tumor antigen p53 (Homo sapiens) (P04637 whole entry, looked up): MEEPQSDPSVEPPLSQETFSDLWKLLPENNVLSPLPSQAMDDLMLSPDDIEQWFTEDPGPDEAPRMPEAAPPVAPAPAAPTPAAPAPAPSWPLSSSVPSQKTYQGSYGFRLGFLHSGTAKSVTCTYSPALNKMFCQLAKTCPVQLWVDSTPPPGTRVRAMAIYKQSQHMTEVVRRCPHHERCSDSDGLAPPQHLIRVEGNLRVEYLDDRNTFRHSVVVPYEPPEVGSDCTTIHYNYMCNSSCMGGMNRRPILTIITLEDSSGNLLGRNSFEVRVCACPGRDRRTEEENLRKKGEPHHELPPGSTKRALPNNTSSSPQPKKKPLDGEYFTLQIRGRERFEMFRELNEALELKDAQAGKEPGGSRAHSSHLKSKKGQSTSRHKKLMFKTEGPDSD
Method in brief: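 NCI-H358 cells pre-induced 24 h with 10 ng/ml doxycycline to express N-terminal eGFP-delta133p53alpha, then dosed 24 h at 37C without doxycycline; fixed, Hoechst-stained, GFP intensity by laser scanning cytometry, normalized to DMSO (0%) and 57.5 uM 5-azacytidine (100%).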

[2] = molecular target: Aldehyde dehydrogenase, mitochondrial (Homo sapiens) (UniProt P05091); test: qHTS for Inhibitors of the Aldehyde Dehydrogenase Family (ALDH2) Primary screen (AID 2061308); settings: ALDH2 enzyme inhibition qHTS, 1536-well; series mostly up to 56 µM;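 further: plate controls were vehicle for no effect and reference inhibitor for full effect; nearly all actives have a fitted effect of over 55% in size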
[3] = molecular target: Retinaldehyde dehydrogenase 3 (Homo sapiens) (UniProt P47895); test: qHTS for Inhibitors of the Aldehyde Dehydrogenase Family (ALDH1A3) Primary screen (AID 2061315); settings: ALDH inhibition qHTS; series mostly up to 56 µM;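 further: plate controls were DMSO vehicle for no effect and reference inhibitor for full effect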
[4] = BET inhibitor-based combinations targeting novel dependencies in MECOM-rearranged (r) AML: SET-2 cell line (AID 2202231); settings: SET-2 AML cells viability, CellTiter-Glo luminescence, 48 h; viability: hits give low values, concentration not given here; further: nearly all actives have a fitted effect of over 35% in size; further: potency means the concentration at half of the fitted maximal effect;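 on viability: plate controls were DMSO treated cells for no effect and wells without cells for full effect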
Method in brief: (§1)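 500 cells/well; 11-pt dose curve; 48 h, standard incubator; CellTiter-Glo luminescence after 15 min RT; DMSO/empty-well normalization; AUC plus Z-AUC (mean-centered within each line).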

[5] = BET inhibitor-based combinations targeting novel dependencies in MECOM-rearranged (r) AML: OCI-AML3 cell line (AID 2202232); settings: CellTiter-Glo luminescence, 48 h; Potency: OCI-AML3 viability; series mostly up to 46 µM; further: nearly all actives have a fitted effect of over 35% in size; further: potency means the concentration at half of the fitted maximal effect
Method in brief: as §1

[6] = BET inhibitor-based combinations targeting novel dependencies in MECOM-rearranged (r) AML: HNT-34 cell line (AID 2202234); settings: HNT-34 AML viability, CellTiter-Glo luminescence, 48 h; series mostly up to 46 µM; further: nearly all actives have a fitted effect of over 35% in size; further: potency means the concentration at half of the fitted maximal effect
Method in brief: (§2)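 Cells were plated at 500 per well and exposed to each drug across an 11-point dose range for 48 hr at standard incubator conditions. Viability was read by CellTiter-Glo luminescence, and activity was expressed as AUC and per-cell-line Z-transformed AUC.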

[7] = BET inhibitor-based combinations targeting novel dependencies in MECOM-rearranged (r) AML: UCSD-AML1 cell line (AID 2202235); settings: UCSD-AML1 AML cells viability, CellTiter-Glo, 48 h; series mostly up to 46 µM; further: nearly all actives have a fitted effect of over 40% in size; further: potency means the concentration at half of the fitted maximal effect
Method in brief: as §2

[8] = BET inhibitor-based combinations targeting novel dependencies in MECOM-rearranged (r) AML: AML-191 cell line (AID 2202236; further: nearly all actives have a fitted effect of over 35% in size; further: potency means the concentration at half of the fitted maximal effect); settings: AML-191 viability, CellTiter-Glo luminescence, 48 h; series mostly up to 46 µM
Method in brief: as §1

[9] = BET inhibitor-based combinations targeting novel dependencies in MECOM-rearranged (r) AML: AML-194 cell line (AID 2202237; further: nearly all actives have a fitted effect of over 40% in size; further: potency means the concentration at half of the fitted maximal effect); settings: AML-194 (MECOM-r AML) viability, CellTiter-Glo, 48 h; series mostly up to 46 µM
Method in brief: as §1

[10] = BET inhibitor-based combinations targeting novel dependencies in MECOM-rearranged (r) AML: MV-4-11 cell line (AID 2202233); settings: MV-4-11 AML viability, CellTiter-Glo luminescence, 48 h; series mostly up to 46 µM; further: nearly all actives have a fitted effect of over 45% in size; further: potency means the concentration at half of the fitted maximal effect
Method in brief: as §2

Oc1ccc([C@@H]2Oc3ccc(O)cc3[C@@H]3CCC[C@@H]32)cc1
active: Potency [4] 18.6 µM | Potency [5] 16.6 µM | Potency [6] 9.34 µM | Potency [7] 5.9 µM | Potency [8] 5.9 µM | Potency [9] 7.42 µM
inactive: activation [1] 23.4% | Potency [2] | Potency [3]

CCn1c(-c2nonc2N)nc2cncc(CNC3CCNCC3)c21
active: Potency [5] 1.66 µM | Potency [10] 2.63 µM | Potency [7] 5.9 µM | Potency [8] 1.86 µM | Potency [9] 4.68 µM
inactive: activation [1] -16.3% and 6.25% | Potency [2] | Potency [3] | viability [4] 103%

CCc1c2c(nc3ccc(O)cc13)-c1cc3c(c(=O)n1C2)COC(=O)[C@]3(O)CC
active: Potency [1] 1.51 µM | Potency [4] 0.0166 µM | Potency [5] 0.0093 µM | Potency [10] 0.0093 µM | Potency [7] 0.0083 µM | Potency [8] 0.0093 µM | Potency [9] 0.0118 µM
inactive: Potency [2] | Potency [3]

O=C(Nc1ccc(Oc2ccnc3[nH]ccc23)c(F)c1)c1cccn(-c2ccc(F)cc2)c1=O
inactive: activation [1] -27.3% and -22.3% | Potency [2] | Potency [3] | viability [4] 106%
active: Potency [5] 13.2 µM | Potency [10] 0.0295 µM | Potency [8] 2.35 µM | Potency [9] 8.33 µM

COc1cccc2c1c(O)c(C(=O)N(C)c1ccc(C(F)(F)F)cc1)c(=O)n2C
inactive: activation [1] 10.1% | Potency [2] | Potency [3] | viability [4] 40.7% | Potency [5] | Potency [10] | Potency [7] | Potency [8] | Potency [9]

CNc1nccc(-c2cccnc2Oc2cc(C(=O)Nc3cccc(C(F)(F)F)c3)ccc2C)n1
inactive: activation [1] -0.576% | Potency [2] | Potency [3]
active: Potency [4] 16.6 µM | Potency [5] 2.35 µM | Potency [10] 2.95 µM | Potency [7] 6.61 µM | Potency [8] 6.61 µM | Potency [9] 6.61 µM

NC(=O)c1cccc2[nH]c(-c3ccc([C@H]4CCCN4)cc3F)nc12
active: Potency [4] 20.9 µM | Potency [5] 20.9 µM | Potency [10] 16.6 µM | Potency [8] 16.6 µM
inactive: activation [1] 28.6% | Potency [2] | Potency [3] | Potency [7]

CC[C@]12C=CCN3CC[C@@]4(c5cc([C@@]6(C(=O)OC)C[C@H]7C[C@@H](C(C)(F)F)CN(Cc8c6[nH]c6ccccc86)C7)c(OC)cc5N(C)[C@H]4[C@@](O)(C(=O)OC)[C@@H]1OC(C)=O)[C@@H]32
active: Potency [1] 0.199 µM | Potency [4] 0.783 µM | Potency [5] 0.124 µM | Potency [10] 0.197 µM | Potency [7] 0.139 µM | Potency [8] 0.0698 µM | Potency [9] 0.139 µM
inactive: Potency [2] | Potency [3]

Cc1ccc(C(=O)Nc2ccc(Oc3cc4cnn(C)c4cc3-c3cn[nH]c3)c(F)c2)c(=O)n1-c1ccc(F)cc1
active: Potency [1] 15.1 µM | Potency [4] 11.8 µM | Potency [5] 5.25 µM | Potency [10] 0.0053 µM | Potency [7] 5.25 µM | Potency [8] 6.61 µM
inactive: Potency [2] | Potency [3]

COc1cc(C(=O)N2CCC(N3CCN(C)CC3)CC2)ccc1Nc1ncc2c(n1)N(C)c1ccccc1C(=O)N2C
inactive: activation [1] -6.3% and 0.893% | Potency [2] | Potency [3]
active: Potency [4] 6.61 µM | Potency [5] 2.35 µM | Potency [10] 1.48 µM | Potency [7] 4.68 µM | Potency [8] 9.34 µM | Potency [9] 16.6 µM

CCNC(=O)[C@H]1O[C@@H](n2cnc3c(N)nc(NCCc4ccc(CCC(=O)O)cc4)nc32)[C@H](O)[C@@H]1O
inactive: activation [1] -4.46% | Potency [2] | Potency [3] | viability [4] 115% | Potency [5] | Potency [6] | Potency [7] | Potency [8] | Potency [9]

O=C([C@@H](Cc1cccc(C(F)(F)F)c1)NS(=O)(=O)c1cc(F)c2c(c1)CCNC2)N1CCCC1
inactive: activation [1] -6.33% | Potency [2] | Potency [3] | viability [4] 107% | Potency [7] | Potency [8] | Potency [9]
active: Potency [5] 11.8 µM | Potency [10] 20.9 µM

CC(C)(C)C(=O)Oc1ccc2c(c1)nc(NC(=O)c1cccc([N+](=O)[O-])c1)n2CCCO
inactive: activation [1] 12% | Potency [2] | Potency [3] | viability [4] 111% | Potency [5] | Potency [7] | Potency [9]
active: Potency [10] 2.95 µM

N[C@@H](Cc1cc(I)c(Oc2cc(I)c(O)c(I)c2)c(I)c1)C(=O)O
inactive: activation [1] -1.69% and -8.29% and -5.67% | Potency [2] | Potency [3] | viability [4] 108% | Potency [5] | Potency [10] | Potency [7] | Potency [8] | Potency [9]

From PubChem BioAssay (NCATS)
